Structures are written as SMILES. “And” between values parts separate entries of the source, which are not always exact repeats. Identical values can stand only once. Compounds without any hit were thinned out: in the full panel of roughly 83,000, 20% have a hit.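 Treatment: one concentration, 48 hours, 96-well format. Scoring: percent growth, with anything below 10 considered active.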 The source made the active and inactive calls.

For the experiment, the system named is MDA-MB-468 breast. Put plainly: NCI-60 one-dose screen, 48 h (100 = growth as untreated, 0 = no growth, -100 = all killed). The note with it: 10 µM unless noted.
With `NS(=O)(=O)c1ccc(-n2nc(C(=O)N/N=C\c3ccc(F)cc3)cc2-c2ccc(Br)cc2)cc1`, the growth was 73.9% (inactive).
As for `O=C1N/C(=N\c2nnc(-c3ccc(O)cc3)s2)S/C1=C\c1ccccc1O`, the figure is 99.4% (inactive); as for `O=C1C=CC(=O)N1c1cccc(N2C(=O)C=CC2=O)c1`, 51.5% (inactive).
In the case of `N#Cc1cnc(NCCc2ccncc2)nc1-n1cnc2ccccc21` it was 74.2% (inactive).
In the case of `Cc1oc2nc[nH]c(=O)c2c1C(=O)/C=C/c1ccc(Br)cc1` it was -55.4% (active); in that of `COc1ccc(C(=O)/C=C/c2cccc([N+](=O)[O-])c2)c(OC)c1`, -3.24% (active).
For `NNc1ncnc2nc[nH]c12`, the growth was 36.8% (inactive).
Take `Cc1cc(C)nc(SCC(=O)Nc2cccc(N=Cc3ccccc3O)c2)n1`: the growth was 87.8% (inactive).
As for `COC1C(O)CC(OC2CC(OC3CC(O[C@@H]4C(=O)c5c(cc6cc(OC7CC(OC8CC(O)C(O)C(C)O8)C(O)C(C)O7)c(C)c(O)c6c5O)CC4[C@H](OC)C(=O)O)OC(C)C3O)OC(C)C2O)OC1C` (stereo not given in full), the figure is 15.8% (inactive).
As for `Clc1ccc(-c2nnc(COc3ccccc3Cl)o2)cc1`, the figure is 93.7% (inactive); as for `CCC(=O)C(CC)c1cccc(OC)c1` (stereo not given), 102% (inactive).
Take `NC(CS/C(Cl)=C/Cl)C(=O)O` (stereo not given): the growth was -38.5% (active).
As for `Cc1ccc(Nc2nnc(-c3cc(-c4ccncc4)n(-c4ccccc4)n3)s2)cc1`, the figure is 48.7% (inactive); as for `COc1ccc(/C=C2\CN(C(=O)C(Cl)Cl)C/C(=C\c3ccc(OC)c(OC)c3)C2=O)cc1OC`, -14.2% (active).
`CCC(C)CC(CC)NCCN1CCN(C(CC)CC(C)CC)C1=S` (stereo not given): the growth was -43.6% (active).
As for `Cn1cc(-c2ccc3nc(-c4ccc(CC(=O)ONc5cc(C(C)(C)C)on5)cc4)cnc3c2)cn1`, the figure is 45.8% (inactive); as for `Nc1c(C(=O)Nc2cccc(C(F)(F)F)c2)sc2nc3c(cc12)C(O)CCC3` (stereo not given), 22.4% (inactive); as for `CCC(=O)Nc1cc2c(cc1Cl)-c1ccccc1C2`, 97.9% (inactive).
As for `C#CCN(C)CCCOc1ccc(NCc2ccc(C(=O)NO)cc2)cc1Cl`, the figure is -5.18% (active).
In the case of `Cc1cc(C)c(C#N)c(Sc2nc(C)c([N+](=O)[O-])c(C)c2C#N)n1` it was 46% (inactive); in that of `CCN1C(=O)N(CC)C2C1NN=c1s/c(=C3\C(=O)N(C)c4ccccc43)c(=O)n12` (stereo not given), 13.4% (inactive); in that of `Brc1cccc(-c2cc(-c3ccc4nccnc4c3)[nH]n2)c1`, 22.9% [25 µM] (inactive).
As for `Nc1nnc2cc(F)ccc2n1`, the growth was 122% (inactive).
In the case of `Nc1ccc(C2=Nc3cccc4cccc(c34)S2)cc1` it was 0.26% (active).
As for `N#Cc1c(-c2ccc(Cl)cc2)nc(SCc2ccccc2)nc1N1CCNCC1`, the figure is 10.3% (inactive); as for `O=S(=O)(O)c1ccc(N=NSc2ccc3ccccc3c2)cc1`, 108% (inactive).
`CCCCCCCCCCC1OC(C)CC(C)O1` (stereo not given): the growth is 98.5% (inactive).
As for `Cc1ccc2c(=O)cc(C(=O)Nc3sc4c(c3C(=O)NCc3cccnc3)CCCC4)oc2c1C`, the figure is 109% (inactive); as for `CC(=O)Oc1ccc(CCN2C(=O)CSC2=S)cc1`, -12.9% (active); as for `CCNC1=CC(=O)c2ncccc2C1=O`, 43.4% (inactive).
In the case of `CCn1c(C)nc([N+](=O)[O-])c1Sc1nc(N)nc2nc[nH]c12` it was -11.2% (active); in that of `Cc1cc(C)c(-c2c(N)cc(Br)cc2Br)c(N)c1`, -17.1% (active).
In the case of `O=C1Nc2c(ccc(Cl)c2Cl)/C1=C\c1ccc(C(F)(F)F)cc1` it was 92.8% (inactive).
`COc1cc2nc(N3CCN(C(=O)C4COc5ccccc5O4)CC3)nc(N)c2cc1OC` (stereo not given): the growth is 78.2% (inactive) and 104% (inactive).
In the case of `COC(=O)CCC/C=C\C[C@H]1C=CC(=O)/C1=C/C[C@@H](O)C/C=C\CC(F)(F)F` it was -6.29% (active); in that of `COc1ccc(/C=C2\SC(=S)N(CCCN3CCOCC3)C2=O)c(OC)c1`, 87.4% (inactive).
In the case of `C=CCN(CCOC(=O)c1ccc([N+](=O)[O-])cc1)CCOC(=O)c1ccc([N+](=O)[O-])cc1` it was 105% (inactive); in that of `CCOC(=O)C1=C(N)Oc2c(sc3c(F)cccc23)C1c1ccc(O)cc1` (stereo not given), 15.3% (inactive).
`COc1cc2cc(Oc3ccc(NC(=O)Nc4cc(C(F)(F)F)cc(C(F)(F)F)c4)cc3)c(C)nc2cc1OCCN1CCOCC1`: the growth is -12% (active).
`O=C(CCc1ccccc1)N1CCN(C(=O)CCc2ccccc2)CC1`: the growth was 111% (inactive).
